PAFAH1B3 FP inh: PAFAH1B3 enzyme inhibitors, primary screen, biochemical, fluorescence polarization, human; recombinant PAFAH1B3, FP-rhodamine probe; hit rate 0.28% among 340,000; AID 492972, 2010; inhibition, % at 3.39 µM;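 active = inhibition above the screen-wide average of all tested compounds plus 3 SD, cut at about 25% in these data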
PAFAH1B2 FP inh: PAFAH1B2 enzyme inhibitors, primary screen, biochemical, fluorescence polarization, human | AID 492953, 2010 | inhibition, % at 3.39 µM | Platelet-activating factor acetylhydrolase IB subunit alpha2 (Homo sapiens), P68402 | hit rate 1.2% among 340,000 | recombinant PAFAH1B2, FP-rhodamine activity probe;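 active = inhibition above the mean of all tested compounds plus 3 SD, cut at about 24% in these data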
PAFAH2 inh: PAFAH2 enzyme inhibitors, primary screen, biochemical, fluorescence polarization, human. hit rate 0.99% among 340,000. recombinant PAFAH2, FP-rhodamine activity probe. inhibition, % at 3.39 µM;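 active = inhibition above the mean over all tested compounds plus 3 SD, cut at about 30% in these data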;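 also: inhibitors block probe labeling of enzyme so polarization drops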
LYPLA1 counter: LYPLA1 inhibitors, primary screen, counter-screen for PME1 inhibitor project, biochemical, fluorescence polarization, FP-Rh probe ABPP; Acyl-protein thioesterase 1 (Homo sapiens), O75608; recombinant LYPLA1; inhibition, % at 5.9 µM; hit rate 0.16% among 320,000; AID 2174, 2009;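 active = inhibition above the mean of all tested compounds plus 3 SD, set per campaign, cut at about 14% in these data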;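 also: inhibitors block serine hydrolase probe labeling of LYPLA1 so polarization falls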
pPAFAH inh: pPAFAH enzyme inhibitors, primary screen, biochemical, fluorescence polarization, human; recombinant pPAFAH, FP-rhodamine probe fluorescence polarization; Platelet-activating factor acetylhydrolase (Homo sapiens), Q13093; inhibition, % at 3.39 µM; hit rate 1.5% among 330,000;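 active = inhibition above the mean inhibition across the screen plus 3 SD, cut at about 25% in these data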;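 also: inhibitors block binding of the rhodamine activity-based probe so polarization drops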
Target sequence (Q13093 whole entry, looked up): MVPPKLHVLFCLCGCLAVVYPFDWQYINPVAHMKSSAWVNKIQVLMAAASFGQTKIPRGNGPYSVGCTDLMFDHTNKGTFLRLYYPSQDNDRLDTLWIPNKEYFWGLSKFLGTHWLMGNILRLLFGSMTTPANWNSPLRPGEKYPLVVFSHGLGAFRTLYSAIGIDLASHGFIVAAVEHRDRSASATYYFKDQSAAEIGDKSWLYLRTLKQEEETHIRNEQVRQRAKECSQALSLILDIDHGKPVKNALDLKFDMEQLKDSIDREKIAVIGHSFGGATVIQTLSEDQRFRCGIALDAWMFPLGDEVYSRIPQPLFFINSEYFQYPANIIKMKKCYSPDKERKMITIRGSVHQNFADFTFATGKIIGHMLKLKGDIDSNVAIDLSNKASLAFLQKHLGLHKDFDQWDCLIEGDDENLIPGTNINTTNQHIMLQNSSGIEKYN
LYPLA2 counter: LYPLA2 inhibitors, primary screen, counter-screen for PME1 inhibitor project, biochemical, fluorescence polarization, FP-Rh probe ABPP; Acyl-protein thioesterase 2 (Homo sapiens), O95372; recombinant LYPLA2; inhibition, % at 5.9 µM; hit rate 0.38% among 320,000; AID 2177, 2009;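 active = inhibition above the screen-wide mean plus 3 SD, limit set per campaign, cut at about 26% in these data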
Target sequence (O95372 whole entry, looked up): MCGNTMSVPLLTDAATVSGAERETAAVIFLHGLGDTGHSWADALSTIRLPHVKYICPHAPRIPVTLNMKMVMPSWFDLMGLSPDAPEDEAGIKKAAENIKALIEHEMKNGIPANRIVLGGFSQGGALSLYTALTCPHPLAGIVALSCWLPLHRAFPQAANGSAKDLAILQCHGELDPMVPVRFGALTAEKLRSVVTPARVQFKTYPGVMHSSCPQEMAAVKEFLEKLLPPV
Of the large screens only hits and unclear results are named; the others gave an inactive call. Shown are actives, neighbours in structure and some others; about 2.9% of the full set was active somewhere.

CC1=Nn2c(nnc2-c2cccs2)SC1	none
O=C(O)c1ccc(Nc2nc3ccccc3nc2NS(=O)(=O)c2ccc(F)cc2)cc1	none
O=C(c1cc(F)ccc1F)C1CCCN(C(=O)c2cccs2)C1 (stereo unspecified)	none
COc1ccc2c(c1)O[C@@H](c1cccc(C(F)(F)F)c1)[C@H](OC(=O)Nc1ccc(OC(F)F)cc1)C2=O	none (no result: PAFAH1B3 FP inh, PAFAH1B2 FP inh, PAFAH2 inh)
O=C(O)C1OC(Oc2c(-c3ccc(O)c(O)c3)oc3cc(O)cc(O)c3c2=O)C(O)C(O)C1O (stereo unspecified)	none (no result: PAFAH1B3 FP inh, PAFAH1B2 FP inh, PAFAH2 inh)
Cc1ccc(-c2cc(-c3ccc(Cl)cc3)c(C#N)c(N)n2)o1	pPAFAH inh 24.9
COc1cccc(NC(=O)Nc2cc(C(=O)O)ccc2N2CC3CC(C2)c2cccc(=O)n2C3)c1 (stereo unspecified)	pPAFAH inh 34
N#Cc1c(SC(C(=O)O)c2ccccc2)nc2c(c1-c1cccs1)CCCC2 (stereo unspecified)	PAFAH1B2 FP inh 27
CCOC(=O)c1c(-c2ccc(-c3ccccc3)cc2)csc1NC(=O)C1C2CCC(O2)C1C(=O)O (stereo unspecified)	pPAFAH inh 28.4
Cc1cc(C(=O)O)ccc1-n1c(C)ccc1C	pPAFAH inh 50 (no result: PAFAH1B3 FP inh, PAFAH1B2 FP inh, PAFAH2 inh)
O=C1Nc2ccccc2C(=O)N2[C@H](c3cccc(Br)c3)[C@@H]3C(=O)N(Cc4ccccc4)C(=O)[C@@H]3[C@H]12	none
O=C(CSc1ccc(-c2ccc(Br)cc2)nn1)N1CCOCC1	none
CCOC(=O)Cc1cc(=O)n2[nH]cc(-c3cccc(Br)c3)c2n1	PAFAH2 inh 31, pPAFAH inh 31
Cc1ccc(NC(=O)CCC(=O)Nc2ccc(C)cc2)cc1	none
COC(=O)c1ccccc1CSc1nsc(/C=C/N(C)C)c1C#N	pPAFAH inh 28
COC(=O)c1cc(NCc2c(F)cccc2Cl)ccc1N1CCOCC1	pPAFAH inh 29.8
COc1ccccc1C(=O)Nc1ccnn1C1CCN(Cc2ccc3nonc3c2)CC1	none
N#Cc1cccc(S(=O)(=O)NNC(=O)C23CC4CC(CC(C4)C2)C3)c1	PAFAH1B2 FP inh 26 (no result: LYPLA1 counter, LYPLA2 counter)
Cc1ccc(NC(=O)CNc2cccc(S(=O)(=O)N3CCCCC3)c2)cc1F	pPAFAH inh 31
CC(=O)c1sc(C(C)(C)C)cc1NC(=O)CCC(=O)O	none
CCC(CO)Oc1cc(NC(=O)Cc2ccccc2)c2ncn(C(C)C)c2c1 (stereo unspecified)	pPAFAH inh 26 (no result: LYPLA1 counter, LYPLA2 counter)
Cc1ccc2c(c1)nnn2C1CCN(S(=O)(=O)c2ccc(C(=O)N3C(C)CCCC3C)cc2)CC1 (stereo unspecified)	none
C[C@@H]1CN([C@H](C)CO)C(=O)c2cccc(NC(=O)NC3CCCCC3)c2O[C@@H]1CN(C)C(=O)Nc1ccc(C(F)(F)F)cc1	PAFAH1B2 FP inh 64.3 (no result: LYPLA1 counter, LYPLA2 counter)
C[C@H](CO)N1C[C@H](C)[C@@H](CN(C)C(=O)Nc2ccc(C(F)(F)F)cc2)Oc2c(NC(=O)CCC(F)(F)F)cccc2C1=O	PAFAH1B2 FP inh 27.6 (no result: LYPLA1 counter, LYPLA2 counter)
COc1ccc(-c2csc(Nc3ccc(S(=O)(=O)Nc4cc(C)on4)cc3)n2)cc1	pPAFAH inh 26.9
O=C(O)c1ccc(S(=O)(=O)N(Cc2ccccc2)Cc2ccccc2)cc1	none
COc1cc([N+](=O)[O-])ccc1NC(=O)NNC(=O)C(C)Oc1ccc(F)cc1F (stereo unspecified)	none
CN1CCC(=O)N(CCSc2ccc(Br)cc2)CC1	PAFAH1B2 FP inh 26
CCOc1ccc2nc(NC(=O)CSc3nc(-c4ccccc4)c(C#N)c(=O)[nH]3)sc2c1	PAFAH1B2 FP inh 82.5 (no result: LYPLA1 counter, pPAFAH inh, LYPLA2 counter)
COc1ccccc1-c1ccc(/C=C2\C=CC(=O)O2)o1	pPAFAH inh 25.6 (no result: PAFAH1B3 FP inh, PAFAH1B2 FP inh, PAFAH2 inh)
CN1CSC2=C(C#N)C(c3cccc(OCc4ccccc4)c3)CC(=O)N2C1 (stereo unspecified)	PAFAH2 inh 32.1
N#CCCN(C(=O)COC(=O)Cc1ccc(Br)cc1)c1ccccc1	PAFAH1B2 FP inh 27
CCOc1ccc(NS(=O)(=O)c2cc(C(=O)N3CCCC3)ccc2Cl)cc1	none
COC(=O)Cc1csc(Nc2ccc(F)c(Cl)c2)n1	pPAFAH inh 25.0
Cc1ccccc1-n1cc(-c2ccc(Br)cc2)nc1SCC(N)=O	none (no result: PAFAH1B3 FP inh, PAFAH1B2 FP inh, PAFAH2 inh)
CCN(CC)c1ccc(-c2nn3c(-c4ccccc4OC)nnc3s2)cc1	pPAFAH inh 25
Oc1ccc(N=C/C=C/c2ccc(Br)cc2)cc1-c1nc2ccccc2s1	pPAFAH inh 53 (no result: PAFAH1B3 FP inh, PAFAH1B2 FP inh, PAFAH2 inh)
COc1cc(/C=N/NC(=O)c2cc(-c3ccccc3)sc2N)cc(OC)c1OC	pPAFAH inh 26 (no result: PAFAH1B3 FP inh, PAFAH1B2 FP inh, PAFAH2 inh)
O=C(O)c1cc(NC(=S)NC(=O)C(c2ccccc2)c2ccccc2)ccc1Cl	PAFAH1B2 FP inh 32.3
Cc1ccc(S(=O)(=O)N(CC(=O)NCc2ccco2)Cc2ccc(F)cc2)cc1	none
CN1CCC(N(C)C(=O)NC2CCCCC2)CC1	none
COc1cccc(/C=N/Nc2snc(SC)c2C#N)c1O	PAFAH2 inh 33, pPAFAH inh 29
Clc1ccc(CSC2=NCCCN2)cc1Cl	none
COC(=O)C(CC(C)C)NC(=O)CSc1nc(-c2ccccc2)c(C#N)c(=O)[nH]1 (stereo unspecified)	none
Cc1ccc(CSc2nnc(NC(=O)C3COc4ccccc4O3)s2)cc1 (stereo unspecified)	PAFAH1B2 FP inh 31
COc1cc(/C=N/N2CCN(c3ccc(Cl)cc3)CC2)cc(OC)c1OC(C)=O	PAFAH1B2 FP inh 25
COc1ccc(S(=O)(=O)NCC2CCCN(C(=O)c3cccnc3C)C2)cc1 (stereo unspecified)	none
CCCCc1n[nH]c(=S)n1Cc1ccc(Cl)cc1	PAFAH1B2 FP inh 26.7
O=C(c1ccc(CS(=O)Cc2ccc(Cl)cc2)o1)N1CCN(c2ccc(F)cc2)CC1 (stereo unspecified)	pPAFAH inh 29.5
Cc1cc(/C=N/n2cnnc2)c(C)n1-c1ccc(OCc2ccc(Cl)cc2)cc1	none
O=C(CSc1cccc2cccnc12)NCc1ccco1	none
O=C(CN1CCN(c2cccc(Cl)c2)CC1)NCc1ccccc1	none
CCCCC[C@@H]1C=C(C(=O)O)[C@H](c2ccc(Br)cc2)N1S(=O)(=O)c1ccc(C)cc1	PAFAH1B2 FP inh 27 (no result: LYPLA1 counter, LYPLA2 counter)
O=C1C=C(NCc2ccc(Cl)cc2)CC(c2ccco2)C1 (stereo unspecified)	PAFAH1B2 FP inh 29

Compound activity deposited in PubChem by The Scripps Research Institute Molecular Screening Center.
